# Measured values reported in PMC7862700, “An all-to-all approach to the identification of sequence-specific readers for epigenetic DNA modifications on cytosine”.
# What was measured:
# Assay in all cases: DAPPL (digital affinity profiling via proximity ligation, sequencing); 10 mM Tris-HCl pH 7.5, 50 mM NaCl, 1 mM DTT, 4% glycerol, room temperature, 30 min; GST-TFs on glutathione beads, 16-mer random dsDNA library, 0.1% formaldehyde crosslink after washing; high values mean tight binding
# FLI1 = target: T1, FLI1 (Homo sapiens, UniProt Q01543 1-452); details: protein: recombinant; tags: N-terminal GST; dsDNA, one strand shown
# T1 sequence: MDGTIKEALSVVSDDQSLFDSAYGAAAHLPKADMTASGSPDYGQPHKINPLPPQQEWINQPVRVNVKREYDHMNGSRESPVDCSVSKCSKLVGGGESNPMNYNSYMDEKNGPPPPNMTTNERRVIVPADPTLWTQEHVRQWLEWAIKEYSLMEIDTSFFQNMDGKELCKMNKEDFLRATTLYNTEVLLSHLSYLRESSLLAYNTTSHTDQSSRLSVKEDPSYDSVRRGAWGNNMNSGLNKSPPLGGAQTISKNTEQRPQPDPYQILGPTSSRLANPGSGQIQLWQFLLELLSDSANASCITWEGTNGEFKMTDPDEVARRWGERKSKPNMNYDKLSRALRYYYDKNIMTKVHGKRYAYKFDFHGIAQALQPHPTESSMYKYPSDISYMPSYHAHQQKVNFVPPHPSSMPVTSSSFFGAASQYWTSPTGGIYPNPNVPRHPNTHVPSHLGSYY
# Outline: (§1)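 Human transcription factors carrying a GST fusion were produced in yeast, bound to glutathione beads, tagged with DNA barcodes and pooled together with a tag-only sample. Each pool was held with 200 nmole of a random double-stranded 16-mer DNA library in Tris/NaCl/DTT/glycerol buffer for 30 min at room temperature, then washed, crosslinked in 0.1% formaldehyde, proximity-ligated with BsaI/T4 ligase (1 h, 37 °C), PCR-amplified and sequenced on an Illumina NextSeq500. Binding signal is the read frequency of each hexamer for a given factor divided by its frequency in the tag-only sample.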
# ELK1 = target: T2, ELK1 (Homo sapiens, UniProt P19419 1-428); details: protein: recombinant; tags: N-terminal GST; dsDNA, one strand shown
# T2 sequence: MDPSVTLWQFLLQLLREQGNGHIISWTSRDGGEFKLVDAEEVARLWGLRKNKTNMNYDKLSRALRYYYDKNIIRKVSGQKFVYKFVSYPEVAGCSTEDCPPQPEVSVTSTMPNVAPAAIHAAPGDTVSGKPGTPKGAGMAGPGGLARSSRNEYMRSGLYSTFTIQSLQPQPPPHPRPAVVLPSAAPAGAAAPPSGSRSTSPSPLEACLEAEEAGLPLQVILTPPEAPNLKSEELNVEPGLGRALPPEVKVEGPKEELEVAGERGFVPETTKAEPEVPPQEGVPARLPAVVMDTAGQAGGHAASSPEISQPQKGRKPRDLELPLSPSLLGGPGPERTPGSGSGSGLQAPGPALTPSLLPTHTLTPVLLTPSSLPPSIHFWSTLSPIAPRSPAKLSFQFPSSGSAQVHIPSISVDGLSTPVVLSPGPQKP
# Outline: as §1
# GABPA = target: T3, GABPA (Homo sapiens, UniProt Q06546 1-454); details: protein: recombinant; tags: N-terminal GST; dsDNA, one strand shown
# T3 sequence: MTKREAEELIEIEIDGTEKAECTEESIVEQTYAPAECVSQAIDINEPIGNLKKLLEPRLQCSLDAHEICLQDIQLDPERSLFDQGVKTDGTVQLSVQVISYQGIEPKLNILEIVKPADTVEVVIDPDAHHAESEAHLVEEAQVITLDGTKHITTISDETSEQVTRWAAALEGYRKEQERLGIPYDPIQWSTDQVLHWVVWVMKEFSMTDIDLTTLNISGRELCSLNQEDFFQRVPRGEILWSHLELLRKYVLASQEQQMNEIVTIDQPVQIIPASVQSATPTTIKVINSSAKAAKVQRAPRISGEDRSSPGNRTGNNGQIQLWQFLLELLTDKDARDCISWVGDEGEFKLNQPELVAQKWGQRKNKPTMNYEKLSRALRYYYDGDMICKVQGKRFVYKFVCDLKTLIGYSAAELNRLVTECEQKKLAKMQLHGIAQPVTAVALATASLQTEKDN
# Outline: as §1
# ERG = target: T4, ERG (Homo sapiens, UniProt P11308 1-479); details: protein: recombinant; tags: N-terminal GST; dsDNA, one strand shown
# T4 sequence: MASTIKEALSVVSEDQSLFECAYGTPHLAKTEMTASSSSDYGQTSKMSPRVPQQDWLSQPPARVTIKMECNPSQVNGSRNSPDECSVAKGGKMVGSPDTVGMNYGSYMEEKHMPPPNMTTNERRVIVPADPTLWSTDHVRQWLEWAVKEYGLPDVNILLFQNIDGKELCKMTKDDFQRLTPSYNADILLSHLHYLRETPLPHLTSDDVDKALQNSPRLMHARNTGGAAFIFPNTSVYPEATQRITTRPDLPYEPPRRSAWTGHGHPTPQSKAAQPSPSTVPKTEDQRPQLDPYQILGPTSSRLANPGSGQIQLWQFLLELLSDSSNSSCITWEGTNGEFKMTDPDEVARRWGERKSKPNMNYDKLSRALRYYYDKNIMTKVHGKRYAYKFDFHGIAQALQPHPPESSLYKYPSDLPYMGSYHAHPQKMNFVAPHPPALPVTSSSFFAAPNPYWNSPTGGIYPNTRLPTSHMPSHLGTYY
# Outline: as §1
# ELF1 = ELF1 (Homo sapiens, UniProt P32519 1-619); details: protein: recombinant; tags: N-terminal GST; dsDNA, one strand shown
# ELF1, sequence (P32519 whole entry): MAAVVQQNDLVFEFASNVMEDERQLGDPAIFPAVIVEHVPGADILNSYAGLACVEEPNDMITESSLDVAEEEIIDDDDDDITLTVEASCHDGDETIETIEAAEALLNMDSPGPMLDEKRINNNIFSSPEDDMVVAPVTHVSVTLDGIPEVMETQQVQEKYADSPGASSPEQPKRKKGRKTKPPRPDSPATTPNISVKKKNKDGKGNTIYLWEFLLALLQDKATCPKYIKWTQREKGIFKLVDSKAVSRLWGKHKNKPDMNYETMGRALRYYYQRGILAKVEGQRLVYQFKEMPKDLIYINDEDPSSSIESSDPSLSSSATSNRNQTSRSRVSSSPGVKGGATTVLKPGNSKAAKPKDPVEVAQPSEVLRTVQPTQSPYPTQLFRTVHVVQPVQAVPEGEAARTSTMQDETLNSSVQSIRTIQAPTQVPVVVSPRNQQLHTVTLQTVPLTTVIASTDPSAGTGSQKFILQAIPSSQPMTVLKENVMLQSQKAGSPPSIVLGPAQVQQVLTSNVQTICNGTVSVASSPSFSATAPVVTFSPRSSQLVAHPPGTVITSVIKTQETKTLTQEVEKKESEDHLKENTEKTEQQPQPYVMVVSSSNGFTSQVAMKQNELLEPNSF
# Outline: as §1
# EHF = target: T5, EHF (Homo sapiens, UniProt Q9NZC4 1-300); details: protein: recombinant; tags: N-terminal GST; dsDNA, one strand shown
# T5 sequence: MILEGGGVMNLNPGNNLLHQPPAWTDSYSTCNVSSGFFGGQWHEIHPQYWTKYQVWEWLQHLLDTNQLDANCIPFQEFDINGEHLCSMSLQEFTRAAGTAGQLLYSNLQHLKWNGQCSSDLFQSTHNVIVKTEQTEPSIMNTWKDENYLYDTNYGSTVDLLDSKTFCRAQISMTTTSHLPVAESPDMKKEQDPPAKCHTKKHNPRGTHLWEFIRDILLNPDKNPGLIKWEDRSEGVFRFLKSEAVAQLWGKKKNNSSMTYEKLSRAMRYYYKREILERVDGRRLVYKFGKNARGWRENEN
# Outline: as §1
# SPI1 = SPI1 (Homo sapiens, UniProt P17947 1-270); details: protein: recombinant; tags: N-terminal GST; dsDNA, one strand shown
# Outline: as §1
# SPIB = SPIB (Homo sapiens, UniProt Q01892 1-262); details: protein: recombinant; tags: N-terminal GST; dsDNA, one strand shown
# SPIB, sequence (Q01892 whole entry): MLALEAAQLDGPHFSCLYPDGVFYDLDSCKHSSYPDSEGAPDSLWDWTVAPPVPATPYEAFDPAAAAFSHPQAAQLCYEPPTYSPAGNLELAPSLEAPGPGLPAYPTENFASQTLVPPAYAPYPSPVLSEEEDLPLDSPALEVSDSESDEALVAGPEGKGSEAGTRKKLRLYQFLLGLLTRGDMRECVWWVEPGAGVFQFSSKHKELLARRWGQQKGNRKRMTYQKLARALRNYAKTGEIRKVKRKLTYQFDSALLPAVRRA
# Outline: as §1
# ELK3 = target: T6, ELK3 (Homo sapiens, UniProt P41970 1-407); details: protein: recombinant; tags: N-terminal GST; dsDNA, one strand shown
# T6 sequence: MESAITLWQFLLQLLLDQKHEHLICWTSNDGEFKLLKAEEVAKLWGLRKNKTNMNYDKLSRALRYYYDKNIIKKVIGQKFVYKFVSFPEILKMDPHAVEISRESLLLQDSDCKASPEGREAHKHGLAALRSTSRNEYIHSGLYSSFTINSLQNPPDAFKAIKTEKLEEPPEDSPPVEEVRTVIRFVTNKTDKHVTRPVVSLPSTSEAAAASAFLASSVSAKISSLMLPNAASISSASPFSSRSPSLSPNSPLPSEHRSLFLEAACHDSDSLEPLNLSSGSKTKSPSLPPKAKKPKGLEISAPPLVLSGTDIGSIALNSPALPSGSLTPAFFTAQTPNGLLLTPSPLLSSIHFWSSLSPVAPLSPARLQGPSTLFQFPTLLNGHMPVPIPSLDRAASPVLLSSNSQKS
# Outline: as §1
# FEV = target: T7, FEV (Homo sapiens, UniProt Q99581 1-238); details: protein: recombinant; tags: N-terminal GST; dsDNA, one strand shown
# T7 sequence: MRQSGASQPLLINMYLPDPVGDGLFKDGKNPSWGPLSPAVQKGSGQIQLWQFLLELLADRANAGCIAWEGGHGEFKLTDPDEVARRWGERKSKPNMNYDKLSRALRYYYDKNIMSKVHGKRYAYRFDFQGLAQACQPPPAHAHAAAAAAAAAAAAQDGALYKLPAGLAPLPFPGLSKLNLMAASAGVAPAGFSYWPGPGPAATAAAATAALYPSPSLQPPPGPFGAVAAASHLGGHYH
# Outline: as §1
# ETV5 = ETV5 (Homo sapiens, UniProt P41161 1-510); details: protein: recombinant; tags: N-terminal GST; dsDNA, one strand shown
# ETV5, sequence (P41161 whole entry): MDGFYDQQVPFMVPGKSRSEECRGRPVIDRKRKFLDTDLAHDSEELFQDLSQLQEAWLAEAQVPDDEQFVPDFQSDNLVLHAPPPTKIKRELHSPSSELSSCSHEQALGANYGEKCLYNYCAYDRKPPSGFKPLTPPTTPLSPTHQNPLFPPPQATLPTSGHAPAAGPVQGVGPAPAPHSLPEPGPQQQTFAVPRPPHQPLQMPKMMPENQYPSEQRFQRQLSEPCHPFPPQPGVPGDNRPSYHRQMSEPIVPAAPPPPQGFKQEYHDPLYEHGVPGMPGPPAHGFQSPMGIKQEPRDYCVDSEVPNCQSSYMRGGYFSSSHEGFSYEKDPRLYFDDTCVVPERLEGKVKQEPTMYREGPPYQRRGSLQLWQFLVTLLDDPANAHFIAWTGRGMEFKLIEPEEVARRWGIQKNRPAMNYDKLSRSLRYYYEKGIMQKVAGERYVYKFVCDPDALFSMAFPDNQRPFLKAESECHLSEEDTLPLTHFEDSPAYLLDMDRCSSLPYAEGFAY
# Outline: as §1
# HSF1 = HSF1 (Homo sapiens, UniProt Q00613 1-529); details: protein: recombinant; tags: N-terminal GST; chain copies: 3; dsDNA, one strand shown
# HSF1, sequence (Q00613 whole entry): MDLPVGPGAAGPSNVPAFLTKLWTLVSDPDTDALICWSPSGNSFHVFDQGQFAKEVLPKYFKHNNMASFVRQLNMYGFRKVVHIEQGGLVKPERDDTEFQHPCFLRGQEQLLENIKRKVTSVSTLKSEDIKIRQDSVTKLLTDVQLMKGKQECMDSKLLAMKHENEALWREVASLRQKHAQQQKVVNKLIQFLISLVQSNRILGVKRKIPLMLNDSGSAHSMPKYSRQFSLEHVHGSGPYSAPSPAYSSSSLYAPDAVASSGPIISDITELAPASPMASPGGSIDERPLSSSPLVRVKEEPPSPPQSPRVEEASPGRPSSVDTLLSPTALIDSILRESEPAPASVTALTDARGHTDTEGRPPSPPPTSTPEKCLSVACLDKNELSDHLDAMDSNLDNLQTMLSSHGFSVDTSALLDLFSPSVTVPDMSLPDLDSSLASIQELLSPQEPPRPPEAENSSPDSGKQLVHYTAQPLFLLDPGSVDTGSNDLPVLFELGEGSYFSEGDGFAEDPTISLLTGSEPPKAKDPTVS
# Outline: as §1
# SPIC = target: T8, SPIC (Homo sapiens, UniProt Q8N5J4 1-248); details: protein: recombinant; tags: N-terminal GST; dsDNA, one strand shown
# T8 sequence: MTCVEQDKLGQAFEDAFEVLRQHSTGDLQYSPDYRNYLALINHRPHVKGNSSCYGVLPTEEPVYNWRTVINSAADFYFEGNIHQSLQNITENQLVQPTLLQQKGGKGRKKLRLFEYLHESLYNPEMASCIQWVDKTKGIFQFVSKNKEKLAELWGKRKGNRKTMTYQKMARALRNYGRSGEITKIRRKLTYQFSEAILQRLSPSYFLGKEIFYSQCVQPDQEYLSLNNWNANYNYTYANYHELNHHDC
# Outline: as §1
# ELF4 = ELF4 (Homo sapiens, UniProt Q99607 1-663); details: protein: recombinant; tags: N-terminal GST; dsDNA, one strand shown
# ELF4, sequence (Q99607 whole entry): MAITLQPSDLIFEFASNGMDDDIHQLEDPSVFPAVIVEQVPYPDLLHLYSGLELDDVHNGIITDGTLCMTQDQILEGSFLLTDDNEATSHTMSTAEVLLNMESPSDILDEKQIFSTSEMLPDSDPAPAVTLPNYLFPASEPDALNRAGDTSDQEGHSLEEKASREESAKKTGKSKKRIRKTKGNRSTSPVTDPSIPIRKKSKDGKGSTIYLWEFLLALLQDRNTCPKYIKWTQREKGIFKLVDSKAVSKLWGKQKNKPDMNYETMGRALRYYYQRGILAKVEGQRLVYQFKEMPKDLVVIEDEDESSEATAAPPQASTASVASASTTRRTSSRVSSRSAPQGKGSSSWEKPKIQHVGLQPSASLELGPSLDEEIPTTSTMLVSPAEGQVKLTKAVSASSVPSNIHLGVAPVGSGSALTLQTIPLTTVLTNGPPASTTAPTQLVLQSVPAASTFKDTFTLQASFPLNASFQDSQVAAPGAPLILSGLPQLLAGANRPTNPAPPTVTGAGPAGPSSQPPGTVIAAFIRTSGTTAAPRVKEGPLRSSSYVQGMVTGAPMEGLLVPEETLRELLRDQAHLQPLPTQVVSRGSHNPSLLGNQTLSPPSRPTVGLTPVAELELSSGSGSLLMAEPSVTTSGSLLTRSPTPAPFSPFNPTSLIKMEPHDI
# Outline: as §1
# ELK4 = target: T9, ELK4 (Homo sapiens, UniProt P28324-2 1-405); details: protein: recombinant; tags: N-terminal GST; dsDNA, one strand shown
# T9 sequence: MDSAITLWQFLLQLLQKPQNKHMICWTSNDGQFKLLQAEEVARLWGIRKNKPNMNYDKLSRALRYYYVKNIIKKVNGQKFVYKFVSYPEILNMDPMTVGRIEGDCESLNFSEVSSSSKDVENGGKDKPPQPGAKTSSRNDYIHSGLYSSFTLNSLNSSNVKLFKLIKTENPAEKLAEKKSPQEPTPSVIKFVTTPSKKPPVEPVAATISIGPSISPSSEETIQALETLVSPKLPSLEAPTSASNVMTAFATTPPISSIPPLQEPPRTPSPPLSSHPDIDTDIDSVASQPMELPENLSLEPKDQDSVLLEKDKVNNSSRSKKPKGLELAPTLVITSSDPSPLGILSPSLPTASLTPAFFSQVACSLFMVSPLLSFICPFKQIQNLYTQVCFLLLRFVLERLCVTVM
# Outline: as §1
# ETV2 = target: T10, ETV2 (Homo sapiens, UniProt O00321 1-342); details: protein: recombinant; tags: N-terminal GST; dsDNA, one strand shown
# T10 sequence: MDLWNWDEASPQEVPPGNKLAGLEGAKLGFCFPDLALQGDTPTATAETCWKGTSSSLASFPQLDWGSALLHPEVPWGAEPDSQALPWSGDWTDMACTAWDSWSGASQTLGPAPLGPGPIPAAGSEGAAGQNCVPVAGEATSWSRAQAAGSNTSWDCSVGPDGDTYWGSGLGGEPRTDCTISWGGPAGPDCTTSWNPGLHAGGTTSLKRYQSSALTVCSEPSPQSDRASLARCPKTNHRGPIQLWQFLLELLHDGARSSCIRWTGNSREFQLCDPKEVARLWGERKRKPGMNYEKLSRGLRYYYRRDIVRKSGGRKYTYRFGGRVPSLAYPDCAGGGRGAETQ
# Outline: as §1
# ELF3 = target: T11, ELF3 (Homo sapiens, UniProt P78545 1-371); details: protein: recombinant; tags: N-terminal GST; dsDNA, one strand shown
# T11 sequence: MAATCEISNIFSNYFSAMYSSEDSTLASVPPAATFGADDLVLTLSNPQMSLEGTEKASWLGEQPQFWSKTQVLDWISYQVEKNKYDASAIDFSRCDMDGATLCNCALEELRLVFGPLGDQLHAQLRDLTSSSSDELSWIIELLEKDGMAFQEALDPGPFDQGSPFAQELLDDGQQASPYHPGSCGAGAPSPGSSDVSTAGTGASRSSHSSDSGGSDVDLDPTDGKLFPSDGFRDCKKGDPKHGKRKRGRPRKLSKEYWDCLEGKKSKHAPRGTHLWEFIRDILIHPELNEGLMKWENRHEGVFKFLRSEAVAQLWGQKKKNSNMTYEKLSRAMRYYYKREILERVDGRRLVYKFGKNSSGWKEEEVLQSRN
# Outline: as §1
# ETV1 = ETV1 (Homo sapiens, UniProt P50549 1-477); details: protein: recombinant; tags: N-terminal GST; dsDNA, one strand shown
# ETV1, sequence (P50549 whole entry): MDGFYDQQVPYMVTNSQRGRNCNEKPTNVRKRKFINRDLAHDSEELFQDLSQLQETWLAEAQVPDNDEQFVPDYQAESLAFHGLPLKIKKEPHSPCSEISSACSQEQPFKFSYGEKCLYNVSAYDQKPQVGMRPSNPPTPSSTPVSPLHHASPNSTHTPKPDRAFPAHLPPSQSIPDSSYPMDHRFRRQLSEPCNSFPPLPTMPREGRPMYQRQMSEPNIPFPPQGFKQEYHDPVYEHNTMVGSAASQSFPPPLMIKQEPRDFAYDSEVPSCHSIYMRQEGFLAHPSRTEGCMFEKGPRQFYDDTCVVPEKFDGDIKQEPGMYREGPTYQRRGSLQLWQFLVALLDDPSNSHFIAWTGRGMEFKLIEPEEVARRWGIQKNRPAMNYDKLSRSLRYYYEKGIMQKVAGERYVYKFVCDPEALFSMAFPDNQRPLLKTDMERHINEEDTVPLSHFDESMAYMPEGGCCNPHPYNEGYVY
# Outline: as §1
sequence,measurement,setting,value
TGTTCA,binding signal,FLI1,"1.11 fold enrichment (6-mer frequency, TF over GST control)"
same,binding signal,ELK1,"1.31 fold enrichment (6-mer frequency, TF over GST control)"
same,binding signal,GABPA,"1.21 fold enrichment (6-mer frequency, TF over GST control)"
same,binding signal,ERG,"1.19 fold enrichment (6-mer frequency, TF over GST control)"
same,binding signal,ELF1,"1.18 fold enrichment (6-mer frequency, TF over GST control)"
same,binding signal,EHF,"1.23 fold enrichment (6-mer frequency, TF over GST control)"
same,binding signal,SPI1,"1.3 fold enrichment (6-mer frequency, TF over GST control)"
same,binding signal,SPIB,"1.17 fold enrichment (6-mer frequency, TF over GST control)"
same,binding signal,ELK3,"1.37 fold enrichment (6-mer frequency, TF over GST control)"
same,binding signal,FEV,"1.19 fold enrichment (6-mer frequency, TF over GST control)"
same,binding signal,ETV5,"1.18 fold enrichment (6-mer frequency, TF over GST control)"
same,binding signal,HSF1,"1.09 fold enrichment (6-mer frequency, TF over GST control)"
same,binding signal,SPIC,"1.17 fold enrichment (6-mer frequency, TF over GST control)"
same,binding signal,ELF4,"1.21 fold enrichment (6-mer frequency, TF over GST control)"
same,binding signal,ELK4,"1.28 fold enrichment (6-mer frequency, TF over GST control)"
same,binding signal,ETV2,"1.07 fold enrichment (6-mer frequency, TF over GST control)"
same,binding signal,ELF3,"1.22 fold enrichment (6-mer frequency, TF over GST control)"
same,binding signal,ETV1,"1.21 fold enrichment (6-mer frequency, TF over GST control)"
